# Test results from the supplement of paper PMC7411054.
# Where a name gives a salt, the structure may show the parent alone.
# Legend:
# Assay in all cases: lowest phenotypically active concentration; higher = less potent
# Conditions in all cases: treatment time: 24 h
# A549-TP53BP1-CLTA = tested on: A549-TP53BP1-CLTA
# How it was run: (§1)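 Each of fifteen gene-edited A549, HepG2 and WPMY1 reporter lines, marked with BFP for segmentation and GFP and RFP/FusionRed, was treated in four wells at 0.3, 1, 3 or 9 µM for 24 h prior to live imaging. Normalisation of per-well live-cell features used solvent control wells. Deviation needed ≥3 of 4 wells beyond the 95th percentile of control Euclidean distances, and reproducibility needed a median replicate Pearson correlation above the 95th percentile of non-replicates. Both were required for phenotypic activity.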
# HepG2-CANX-COX4 = tested on: HepG2-CANX-COX4
# How it was run: as §1
# HepG2-GM130-SQSTM1 = tested on: HepG2-GM130-SQSTM1
# How it was run: as §1
# HepG2-TUBA1B-RELA = tested on: HepG2-TUBA1B-RELA
# How it was run: as §1
# WPMY1-TP53BP1-CLTA = tested on: WPMY1-TP53BP1-CLTA
# How it was run: as §1
# WPMY1-CANX-COX4 = tested on: WPMY1-CANX-COX4
# How it was run: as §1
# WPMY1-GM130-SQSTM1 = tested on: WPMY1-GM130-SQSTM1
# How it was run: as §1
# WPMY1-ACTB-RAB5A = tested on: WPMY1-ACTB-RAB5A
# How it was run: as §1
# WPMY1-TUBA1B-RELA = tested on: WPMY1-TUBA1B-RELA
# How it was run: as §1
SMILES,lowest phenotypically active concentration (A549-TP53BP1-CLTA) [µM],lowest phenotypically active concentration (HepG2-CANX-COX4) [µM],lowest phenotypically active concentration (HepG2-GM130-SQSTM1) [µM],lowest phenotypically active concentration (HepG2-TUBA1B-RELA) [µM],lowest phenotypically active concentration (WPMY1-TP53BP1-CLTA) [µM],lowest phenotypically active concentration (WPMY1-CANX-COX4) [µM],lowest phenotypically active concentration (WPMY1-GM130-SQSTM1) [µM],lowest phenotypically active concentration (WPMY1-ACTB-RAB5A) [µM],lowest phenotypically active concentration (WPMY1-TUBA1B-RELA) [µM]
C[C@H]1Oc2cc(cnc2N)-c2c(nn(C)c2C#N)CN(C)C(=O)c2ccc(F)cc21,3,3,3,≤ 0.3,9,,,,
COc1ccc(CNC(=O)Nc2ncc([N+](=O)[O-])s2)cc1,9,,,,9,9,9,,
CNCCC(Oc1ccc(C(F)(F)F)cc1)c1ccccc1 (centres undefined) [fluoxetine],9,,,3,,,9,,
CCCNCC(O)COc1ccccc1C(=O)CCc1ccccc1 (centres undefined) [propafenone],9,,,9,3,9,3,9,
COc1ccc(CCNCc2ccc(OCc3ccc(Cl)nc3)c(OC)c2)cc1OC [SBE 13 hydrochloride],9,,,9,9,9,9,9,9
COc1c(C=O)c(O)cc2c1C(=O)c1ccccc1C2=O [Damnacanthal],3,,9,,9,9,3,9,9
CCCCOc1cc(C(=O)NCCN(CC)CC)c2ccccc2n1 [cinchocaine],9,,,,,,,9,
COc1cc(OC)c2cc(-c3ccncc3)cnc2c1 [DMPQ dihydrochloride],9,9,,,9,9,,,
Cc1ccc(NC2=CC(=O)c3sc(C)nc3C2=O)cc1 [Ryuvidine],1,,3,,,3,1,1,1
CC/C(=C(\CC)c1ccc(O)c(CN(CC)CC)c1)c1ccc(O)c(CN(CC)CC)c1,1,,1,1,9,1,1,1,9
O=S(=O)(c1cccc2cnccc12)N1CCCNCC1 [fasudil],9,3,3,9,,3,9,3,9
CCCS(=O)(=O)Nc1ccc(F)c(C(=O)c2c[nH]c3ncc(Cl)cc23)c1F,1,1,≤ 0.3,9,,,9,,
COc1cc(N2CCC(N)CC2)ccc1Nc1ncc(Cl)c(-c2c[nH]c3ccccc23)n1,3,1,3,1,≤ 0.3,1,1,1,1
Cc1cc(CS(=O)(=O)c2ccccc2)cc(OCc2ccc(CN3CCC[C@@H]3CO)cc2)c1 [PF 543 hydrochloride],,,9,,,,,9,
CCCc1cc(C)n(C)c(=O)c1CN(C)C(=O)c1cc(-c2ccc(N3CCN(C(C)C)CC3)nc2)cc2c1cnn2C(C)C,,,3,,9,3,3,3,9
COc1cc(NC(=O)c2cccc(-n3cc(NC(=O)Nc4cccc(C)c4)cn3)c2)cc(OC)c1OC,,,,,,,9,,9
